In PubChem BioAssay (NCI):
About 79,000 compounds went through this panel and 15% of them were active in at least one assay; those are over-represented in the sample as a whole. Values without a mark were called inactive. Calls of active or inactive are those of the source. Cut-off read from the data, not from the text of the source: active = growth inhibition above about 70%; inactive = the rest.

Experiments:
[1] = NCI Yeast Anticancer Drug Screen. Data for the rad50 strain (AID 155);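 note: 0% = growth of vehicle-only cultures of the same strain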; details: S. cerevisiae rad50 strain growth inhibition; at 50.0 µM; hits give high values
In short: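 Compounds were tested on a yeast strain with an engineered DNA damage repair alteration; the reported value is growth inhibition normalised to vehicle treatment.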

[2] = NCI Yeast Anticancer Drug Screen. Data for the mec2-1 strain (AID 157); details: S. cerevisiae mec2-1 strain, at 50.0 µM, hits give high values
In short: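 Using mec2-1 yeast: add compound, measure growth, express inhibition versus vehicle-treated cultures.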

[3] = NCI Yeast Anticancer Drug Screen. Data for the sgs1 mgt1 strain (AID 161);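 note: 0% = growth of cultures given vehicle only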; details: S. cerevisiae sgs1 mgt1 strain, at 50.0 µM, hits give high values
In short: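 Percent growth inhibition was derived by comparing compound-exposed mutant yeast with vehicle-exposed cultures. The strain carries alterations in DNA damage repair.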

[4] = NCI Yeast Anticancer Drug Screen. Data for the cln2 rad14 strain (AID 165);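 note: 0% = growth equal to vehicle treated cultures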; details: S. cerevisiae cln2 rad14 strain, at 50.0 µM, hits give high values
In short: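 Yeast strain cln2 rad14, bearing defects in cell cycle control and DNA repair, serves as the test system; values reflect growth inhibition compared with vehicle.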

[5] = NCI Yeast Anticancer Drug Screen. Data for the bub3 strain (AID 167); details: S. cerevisiae bub3 mutant strain, at 50.0 µM, hits give high values
In short: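 Growth of a checkpoint-deficient yeast mutant is measured after compound exposure. Values represent inhibition relative to vehicle.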

[6] = NCI Yeast Anticancer Drug Screen. Data for the mlh1 rad18 strain (AID 175); details: S. cerevisiae mlh1 rad18 strain growth inhibition; at 50.0 µM; hits give high values
In short: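 Steps: expose repair-defective yeast to compound; measure growth; express inhibition against vehicle-treated controls.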

O=[N+]([O-])c1ccccc1S(=O)NCc1c(Cl)cccc1Cl (stereo unspecified)
growth inhibition [1]: 14.1%
growth inhibition [2]: 13.3%
growth inhibition [3]: 24.5%
growth inhibition [4]: 22.5%
growth inhibition [5]: 5.2%
growth inhibition [6]: 24.5%

O=C(O)C(C(=O)O)C(c1ccccc1)c1ccccc1Br (stereo unspecified)
growth inhibition [1]: 5.15%
growth inhibition [2]: 17.1%
growth inhibition [3]: 28.1%
growth inhibition [4]: -184%
growth inhibition [5]: 23.9%
growth inhibition [6]: 29.5%

CNNC1=NS(=O)(=O)c2cc(C(=O)OC)c(Cl)cc2S1
growth inhibition [1]: 8.75%
growth inhibition [2]: -2.25%
growth inhibition [3]: -9.9%
growth inhibition [4]: 0.5%
growth inhibition [5]: -6%
growth inhibition [6]: 8.25%

Cc1c(Cl)cccc1NC(=O)Nc1ccccc1F
growth inhibition [1]: 14.2%
growth inhibition [2]: 7.65%
growth inhibition [3]: 15.2%
growth inhibition [4]: 19.2%
growth inhibition [5]: 28.4%
growth inhibition [6]: 17.4%

Cc1ccc(S(=O)(=O)CCS(C)(=O)=O)cc1
growth inhibition [1]: -0.5%
growth inhibition [2]: 2.2%
growth inhibition [3]: 13.2%
growth inhibition [4]: 21.8%
growth inhibition [5]: -13.7%
growth inhibition [6]: -11.2%

CC(C)N(CC(=O)NC(=O)c1ccccc1)C(C)C
growth inhibition [1]: -2.85%
growth inhibition [2]: -6.45%
growth inhibition [3]: -3.55%
growth inhibition [4]: -32.9%
growth inhibition [5]: 0.05%
growth inhibition [6]: -2.6%

COC(=O)c1c[nH]c(C=O)c1C
growth inhibition [1]: 15.8%
growth inhibition [2]: -0.7%
growth inhibition [3]: -6.95%
growth inhibition [4]: -67.8%
growth inhibition [5]: 8.3%
growth inhibition [6]: 8.8%

N#CC(C#N)=C1c2ccccc2Sc2ccccc21
growth inhibition [1]: -18.6%
growth inhibition [2]: -0.35%
growth inhibition [3]: -2.05%
growth inhibition [4]: -21.3%
growth inhibition [5]: -11.5%
growth inhibition [6]: -22.2%

O=c1oc2ncccc2n1Cc1ccc([N+](=O)[O-])cc1
growth inhibition [1]: -14.7%
growth inhibition [2]: -22%
growth inhibition [3]: 1.25%
growth inhibition [4]: 20.8%
growth inhibition [5]: -1.15%
growth inhibition [6]: 19.6%

Nc1cccc(/C=C(/C(=O)O)c2ccc(Cl)cc2)c1
growth inhibition [1]: 3.4%
growth inhibition [2]: -4.45%
growth inhibition [3]: -7.3%
growth inhibition [4]: -38.9%
growth inhibition [5]: -15.6%
growth inhibition [6]: 0.15%

CCS(=O)(=O)N(CC(=O)O)Cc1ccccc1
growth inhibition [1]: -4.95%
growth inhibition [2]: 7.3%
growth inhibition [3]: -13.4%
growth inhibition [4]: 0.95%
growth inhibition [5]: 6.8%
growth inhibition [6]: 0.65%

C#CCOCCC(C(=O)O)C(=O)O
growth inhibition [1]: 9.9%
growth inhibition [2]: 5.45%
growth inhibition [3]: 8.6%
growth inhibition [4]: -1.7%
growth inhibition [5]: 11.9%
growth inhibition [6]: 2.7%

COc1ccccc1-n1c(C)nc2c(cnn2CN2CCCCC2)c1=O
growth inhibition [1]: 0.85%
growth inhibition [2]: -6.4%
growth inhibition [3]: 12.3%
growth inhibition [4]: -0.7%
growth inhibition [5]: 0.95%
growth inhibition [6]: 12%

CCCCCCCCCCCCCCCOc1cc(OC)ccc1-c1nnc(SC)s1
growth inhibition [1]: -15.2%
growth inhibition [2]: -15.6%
growth inhibition [3]: -24.1%
growth inhibition [4]: -3.05%
growth inhibition [5]: -11.5%
growth inhibition [6]: -5.7%

O=c1c2cnccc2cc2n1CCc1c-2[nH]c2ccccc12
growth inhibition [1]: 88.4% (active)
growth inhibition [2]: 89.3% (active)
growth inhibition [3]: 88.8% (active)
growth inhibition [4]: 90.2% (active)
growth inhibition [5]: 69.8%
growth inhibition [6]: 86.4% (active)

Clc1cc2nn(C3CCCCO3)nc2cc1Cl (stereo unspecified)
growth inhibition [1]: 0.65%
growth inhibition [2]: -12.8%
growth inhibition [3]: -18.4%
growth inhibition [4]: -15.9%
growth inhibition [5]: 16.9%
growth inhibition [6]: -44.8%

CN=C(N)SCCSC(N)=NC
growth inhibition [1]: -12.3%
growth inhibition [2]: -18.2%
growth inhibition [3]: 0.25%
growth inhibition [4]: -13.5%
growth inhibition [5]: 11.5%
growth inhibition [6]: -5.15%

Cc1ccccc1NS(=O)(=O)c1c(N)ncn1C
growth inhibition [1]: -5.2%
growth inhibition [2]: 3.55%
growth inhibition [3]: -0.9%
growth inhibition [4]: -29.3%
growth inhibition [5]: -0.65%
growth inhibition [6]: 5.25%

CC(=O)c1ccccc1C
growth inhibition [1]: -32.6%
growth inhibition [2]: -69.5%
growth inhibition [3]: -43.7%
growth inhibition [4]: -1.25%
growth inhibition [5]: -38.1%
growth inhibition [6]: -22.3%

Cn1c(=O)n2n(c1=O)[C@@H](c1ccccc1)[C@H]2c1ccccc1
growth inhibition [1]: 29.8%
growth inhibition [2]: -45.4%
growth inhibition [3]: -9.85%
growth inhibition [4]: -5.85%
growth inhibition [5]: 20.2%
growth inhibition [6]: -59.3%

O=[N+]([O-])c1cccc(/C=N\NS(=O)(=O)c2ccc(Cl)cc2)c1O
growth inhibition [1]: -11.7%
growth inhibition [2]: -13.3%
growth inhibition [3]: -11.8%
growth inhibition [4]: -2.3%
growth inhibition [5]: -38.4%
growth inhibition [6]: -5.9%

NC(CCOCCP(=O)(O)CCOCCC(N)C(=O)O)C(=O)O (stereo unspecified)
growth inhibition [1]: -42%
growth inhibition [2]: -20.8%
growth inhibition [3]: -27.1%
growth inhibition [4]: -4.5%
growth inhibition [5]: -8.95%
growth inhibition [6]: -8.75%

CCCCOC(=O)C1CCCC1=O (stereo unspecified)
growth inhibition [1]: -14.6%
growth inhibition [2]: -31.9%
growth inhibition [3]: -2.15%
growth inhibition [4]: 1.45%
growth inhibition [5]: -43.1%
growth inhibition [6]: 9.05%

COc1ccc(C=Nc2c(O)ccc3c2CCCC3)cc1OC
growth inhibition [1]: 9.55%
growth inhibition [2]: 4.7%
growth inhibition [3]: -6.1%
growth inhibition [4]: -49.3%
growth inhibition [5]: 1.95%
growth inhibition [6]: 14.9%

CCOC(=O)C[C@](C)(O)C1CCCN1 (stereo partly specified)
growth inhibition [1]: 26.5%
growth inhibition [2]: 11.8%
growth inhibition [3]: 5.95%
growth inhibition [4]: 5.3%
growth inhibition [5]: -3%
growth inhibition [6]: 8.75%

CC(=O)NC1(C)C(=O)N=C(N)N=C1N (stereo unspecified)
growth inhibition [1]: 11.2%
growth inhibition [2]: 4.3%
growth inhibition [3]: 11.1%
growth inhibition [4]: -29.8%
growth inhibition [5]: -4.9%
growth inhibition [6]: 8.8%

CC(=C/c1ccccc1)/C=C1/SC(=S)N(C=C2C(=O)NC(=O)NC2=O)C1=O
growth inhibition [1]: 54.9%
growth inhibition [2]: 54.1%
growth inhibition [3]: 32.4%
growth inhibition [4]: 50.2%
growth inhibition [5]: 50.5%
growth inhibition [6]: 43.2%

CC(C)n1c(=S)[nH]c2c(=O)[nH]c(=O)[nH]c21
growth inhibition [1]: -30.9%
growth inhibition [2]: -22.4%
growth inhibition [3]: 0.05%
growth inhibition [4]: -53.2%
growth inhibition [5]: 10.8%
growth inhibition [6]: -17.4%

CC(SCc1ccccc1)C(NC(=O)c1ccccc1)C(=O)O (stereo unspecified)
growth inhibition [1]: 4.95%
growth inhibition [2]: 9.9%
growth inhibition [3]: -8.3%
growth inhibition [4]: -0.3%
growth inhibition [5]: 10.1%
growth inhibition [6]: 7.55%

Cc1nn(C(=O)Cc2ccccc2)c2c1C(c1ccc([N+](=O)[O-])cc1)SC(N)=N2 (stereo unspecified)
growth inhibition [1]: 11.4%
growth inhibition [2]: 9.9%
growth inhibition [3]: 22.4%
growth inhibition [4]: 15.8%
growth inhibition [5]: 8.15%
growth inhibition [6]: 9.75%

O=c1[nH]c(=O)c2c(Cl)cccc2[nH]1
growth inhibition [1]: 7.2%
growth inhibition [2]: 9.9%
growth inhibition [3]: 5.35%
growth inhibition [4]: -22%
growth inhibition [5]: -2.7%
growth inhibition [6]: -4.1%

C=C(C)C1CC(=O)C2(C)C(C1)OC(=O)C2C(=O)OCC (stereo unspecified)
growth inhibition [1]: 11.6%
growth inhibition [2]: -0.65%
growth inhibition [3]: -8.3%
growth inhibition [4]: 8.95%
growth inhibition [5]: 0.1%
growth inhibition [6]: -6.65%

O=C(O)c1cc(O)[nH]c(=O)c1
growth inhibition [1]: -12%
growth inhibition [2]: -105%
growth inhibition [3]: -22.6%
growth inhibition [4]: -48.5%
growth inhibition [5]: -26%
growth inhibition [6]: -16.2%

FC(F)(c1nnnn1Cc1ccccc1)C(F)(F)C(F)(F)C(F)(F)C(F)(F)C(F)(F)C(F)(F)C(F)(F)c1nnnn1Cc1ccccc1
growth inhibition [1]: 10.2%
growth inhibition [2]: 13.7%
growth inhibition [3]: -11.7%
growth inhibition [4]: -2.65%
growth inhibition [5]: 7.95%
growth inhibition [6]: 19.3%

CCOC(CN(Cc1ccccc1)CC(OCC)OCC)OCC
growth inhibition [1]: 12.7%
growth inhibition [2]: 8.15%
growth inhibition [3]: 12.9%
growth inhibition [4]: 5.85%
growth inhibition [5]: 9.8%
growth inhibition [6]: -4%

CN(CCCO)CCCO
growth inhibition [1]: 5.9%
growth inhibition [2]: -2.4%
growth inhibition [3]: 0.7%
growth inhibition [4]: 3.35%
growth inhibition [5]: 1.85%
growth inhibition [6]: -0.85%

CN(CCO)CCC1COc2ccccc2O1 (stereo unspecified)
growth inhibition [1]: 2.1%
growth inhibition [2]: -29.6%
growth inhibition [3]: 0.25%
growth inhibition [4]: 12.1%
growth inhibition [5]: -1.05%
growth inhibition [6]: 1.25%

CC(=O)OCC(=O)C1(O)CCC2C3CCC4=CC(=O)CCC4(C)C3(SC#N)CC(=O)C21C (stereo unspecified)
growth inhibition [1]: -8%
growth inhibition [2]: 19.9%
growth inhibition [3]: 27.2%
growth inhibition [4]: 13.2%
growth inhibition [5]: 11.8%
growth inhibition [6]: 2.45%

CCOC(=O)C1C(=O)C(=O)N(C)C1c1ccccc1 (stereo unspecified)
growth inhibition [1]: -2.6%
growth inhibition [2]: 16.3%
growth inhibition [3]: 8.1%
growth inhibition [4]: -49.9%
growth inhibition [5]: 2.7%
growth inhibition [6]: 8.55%

CC1(C)C2C=CC1(C)C1(CC2)OCCO1 (stereo unspecified)
growth inhibition [1]: 10.5%
growth inhibition [2]: 17.5%
growth inhibition [3]: -20.5%
growth inhibition [4]: 20.8%
growth inhibition [5]: -55.8%
growth inhibition [6]: -115%

CCCCCCCC(=O)Nc1ccc(-n2c(=O)cc(C)n2C)cc1
growth inhibition [1]: 15.7%
growth inhibition [2]: -1.25%
growth inhibition [3]: 12.2%
growth inhibition [4]: -32%
growth inhibition [5]: -7.7%
growth inhibition [6]: 14.1%
